# Source: the supplement of paper PMC6555819
# Assays:
# Assay in all cases: PBM binding z-score (relative to random genomic background probes); higher = stronger binding; sequences stand for … in GC…GCGATTGACAGCGTAGAATGAAGG
# [1] = tested on: PPARg:RXRa DBDmut IVT, anti-RXR (DBD mutation: RXRa K156A/R161A, NR concentration 270 nM, RXRa partner concentration 90 nM)
# Method in brief: (§1)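 Regression normalization was applied to scanned fluorescence from custom Agilent 4×180K protein-binding microarrays. Before scanning, arrays were incubated 1 h with ligand-free nuclear receptor dimers, and binding was detected with antibodies against each partner (one per run). Binding z-scores use the random background probes as reference.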
# [2] = tested on: PPARg:RXRa IVT, anti-PPARg (NR concentration 270 nM, RXRa partner concentration 90 nM)
# Method in brief: as §1
# [3] = tested on: PPARg DBDmut:RXRa IVT, anti-PPARg (DBD mutation: PPARg1 K132A/R137A, NR concentration 270 nM, RXRa partner concentration 90 nM)
# Method in brief: as §1
# [4] = tested on: PPARg DBDmut IVT, anti-PPARg (DBD mutation: PPARg1 K132A/R137A, NR concentration 270 nM)
# Method in brief: as §1
# [5] = tested on: PPARg homodimer (NR concentration 180 nM)
# Method in brief: as §1
# [6] = tested on: PXR:RXRa (NR concentration 270 nM, RXRa partner concentration 90 nM)
# Method in brief: as §1
# [7] = tested on: PXR homodimer (NR concentration 270 nM)
# Method in brief: as §1
# [8] = tested on: RARa:RXR (NR concentration 270 nM, RXRa partner concentration 90 nM)
# Method in brief: as §1
# [9] = tested on: RARa homodimer (NR concentration 270 nM)
# Method in brief: as §1
# [10] = tested on: RARb:RXRa (NR concentration 270 nM, RXRa partner concentration 90 nM)
# Method in brief: as §1
# [11] = tested on: RARb homodimer (NR concentration 270 nM)
# Method in brief: as §1
# [12] = tested on: RARg:RXRa (NR concentration 270 nM, RXRa partner concentration 90 nM)
# Method in brief: as §1
# [13] = tested on: RARg homodimer (NR concentration 270 nM)
# Method in brief: as §1
# [14] = tested on: RXRa DBDmut IVT, anti-RXR (DBD mutation: RXRa K156A/R161A, NR concentration 90 nM)
# Method in brief: as §1
# [15] = tested on: RXRa homodimer (NR concentration 180 nM)
# Method in brief: as §1
# [16] = tested on: THRa:RXRa (NR concentration 90 nM, RXRa partner concentration 90 nM)
# Method in brief: as §1
# [17] = tested on: THRa homodimer (NR concentration 90 nM)
# Method in brief: as §1
# [18] = tested on: VDR homodimer (NR concentration 270 nM)
# Method in brief: as §1
Sequence,PBM binding z-score [1],PBM binding z-score [2],PBM binding z-score [3],PBM binding z-score [4],PBM binding z-score [5],PBM binding z-score [6],PBM binding z-score [7],PBM binding z-score [8],PBM binding z-score [9],PBM binding z-score [10],PBM binding z-score [11],PBM binding z-score [12],PBM binding z-score [13],PBM binding z-score [14],PBM binding z-score [15],PBM binding z-score [16],PBM binding z-score [17],PBM binding z-score [18]
TTACCAAGGTGAAGGTTGTTGATCCCTCTGTAGA,1.42,2.94,0.413,-0.108,0.542,0.665,-0.348,0.887,-0.403,1.58,1.02,0.564,0.48,-0.157,0.836,2.06,0.718,-0.156
CCTGCTAGGTCAGTGGTCAGCTAAAGCAGCTCGC,3.16,2.76,-1.08,-1.65,0.944,-0.0429,-0.667,0.509,-0.82,3.42,2.63,2.56,3.82,0.821,0.693,1.51,0.454,-0.319
CTCGAAAGGTCGTGCTCAGGTGCGTATACCAAAC,0.285,1.52,0.6,0.566,0.856,3.09,0.43,3.46,-0.163,3.75,2.4,4.1,3.38,2.27,4.39,2.69,0.271,1.45
TCATGTAGGTAATACAGGTGAAAGTCGGCATCTA,3.86,3.68,0.771,0.521,0.456,0.27,-0.325,0.507,0.465,0.0857,0.12,0.0242,-0.0708,0.736,0.579,0.531,-0.119,-0.0287
CAAACTAGGTTACCGGAAGGTCAAAGTCCGCATG,7.31,6.8,1.12,1.42,4.03,4.47,1.65,5.36,1.39,3.9,4.55,6.15,4.19,0.838,4.64,3.68,1.66,2.56
ACAGACAGGTGATGAAGGCAACTCAGGCTATCAT,-0.272,-0.316,0.175,-1.07,-0.119,-0.469,-0.142,0.0224,0.0844,0.0179,-0.412,0.106,0.345,-0.405,0.152,0.815,-0.588,-0.37
AATACAGGGTCACTAGGCCAGAGTCGGTACGAAT,4.04,5.73,1.74,1.6,2.69,3.08,0.172,4.13,1.14,4.1,3.25,5.29,4.87,2.71,5.3,3.43,1.24,2.7
TCTCCTAGGTCAACGATGGTCAGCTAATCTGCTA,4.1,4.22,0.539,1.02,2.22,2.36,-0.309,2.66,0.663,4.28,3.61,4.5,5.72,1.41,3.49,3.32,1.59,0.166
GCTAGTTGGTCAGTATAAGGTCACACACCGGTCG,1.28,2.3,0.282,0.251,4.01,4.26,1.61,4.86,2.27,3.5,4.41,4.28,3.75,0.514,3.9,4.29,5.46,2.76
TGAATGAGGTTATAAGTTCAGGGAACGTTGCAAA,1.14,1.78,0.562,0.599,1.97,3.24,1.46,3.81,0.0281,2.87,2.54,4.88,2.27,1.49,3.46,2.58,0.487,2.85
CCTCCAAGGTCAGCAGGTCAGTGAAAGCGACGTG,2.44,3.16,-0.182,-1.13,2.56,3.13,0.806,4.32,0.668,5.41,4.97,6.12,6.45,2.04,4.21,3.74,2.14,1.55
TCATATAAGTAAATGCTAGGTGAAAGTCCGATCT,3.04,0.569,0.642,0.691,1.1,0.626,0.422,0.789,1.78,0.428,0.289,0.478,0.348,2,0.855,0.92,0.526,0.559
GGAACGAGGGCAAGTTGATACCAGAGTTTGATGG,3.63,3.07,-0.214,-0.247,0.551,0.835,0.927,0.537,0.0477,2.45,1.43,1.53,2.1,2.56,1,1.31,-0.003,2.05
TTACCAAGGTGAGGGTCGTTGATCCCTCTGTAGA,1.3,2.21,-0.596,-0.428,0.109,0.865,-0.63,1.36,-0.812,1.45,0.945,0.785,0.443,-0.138,1.37,1.8,0.423,0.171
CCTATTAGTTGACCATAAGGGCAACTGAAGCTCG,0.175,0.85,0.663,0.553,1.38,1,0.613,0.807,1.39,1.73,2.04,1.5,1.31,0.724,0.69,1.99,1.28,0.824
